Laboratory results: PubChem BioAssay AID1259240 (Keith Lab, Institute of Cancer Science, University of …, 2017)
Calls of active or inactive are those of the source. Cut-off read from the data, not from the text of the source: active = fold change mostly below about -2 (no sharp cut-off); inactive = mostly above about -1.8.

Experiment: TERT promoter activity modulators, primary screen, cell-based, luciferase reporter, human (AID 1259240)
Conditions: A2780 TERT promoter luciferase reporter, 16 h; at 20 µM, fold versus average of vehicle-only wells

Fold change, inactive:
CCOC(=O)Cn1c(=O)oc2cc(S(=O)(=O)NC3CCCC(C)C3C)ccc21 (centres undefined) 1.21, Cc1ccc(-c2csc3ncnc(NCCC(=O)O)c23)cc1 1.18, COc1ccccc1OCC(O)Cn1c(=N)n(CCN2CCOCC2)c2ccccc21 (centres undefined) -1.29, CCN(CC)CCNc1nc2c(c(=O)[nH]c(=O)n2C)n1Cc1ccccc1Cl -1.23, O=C(c1cccc(Cl)c1)N1CCN(c2ccc3nnc(-c4ccccc4)n3n2)CC1 1, CC(=O)Oc1ccc(/C=c2\sc3nc(-c4ccco4)nn3c2=O)cc1 -1.31, COc1cc2[nH]c(C)cc(=O)c2cc1OC 1.12, CC(C)OCCCNc1nc(-c2ccccc2)nc2ccccc12 -1.24, O=c1/c(=C/c2ccco2)sc2nc(-c3ccco3)nn12 -1.71, CCCCCNC(=O)c1ccc(NC2=NC3CS(=O)(=O)CC3S2)cc1 (centres undefined) 1.22, c1cc2nncn2nc1NCCCN1CCOCC1 -1.08, COc1ccc(Nc2c(-c3ccc(C)o3)nc3ncccn23)cc1OC -1.44, Cc1cccc(C(=O)N2N=C(c3ccc(NS(C)(=O)=O)cc3)CC2c2ccco2)c1 (centres undefined) 1.31, C=CCn1c(NCCN(CC)CC)nc2c1c(=O)[nH]c(=O)n2C 1.22, O=C(CSc1nnc2c(n1)[nH]c1ccccc12)c1ccc(Br)cc1 1.22, O=c1[nH]c2ncccc2c(=O)n1CCc1c[nH]c2ccccc12 -1.06, CCOC(=O)c1c(NC(=O)CSc2ncccn2)sc(C(C)=O)c1C -1.02, O=C(c1ccc2c(=O)n3c(nc2c1)CCCCC3)N1CCCCCC1 1.21, CCOc1cc(C2CC(=O)Nc3cc4c(cc32)OCCO4)ccc1O (centres undefined) -1, C1=C(CCNc2nnc(Cc3cccnc3)c3ccccc23)CCCC1 -1.15, Cc1csc(NC(=O)C2CCCN2S(=O)(=O)c2cccc3cccnc23)n1 (centres undefined) -1.27, COC(=O)c1cccnc1-n1c(=O)c2cccnc2n(Cc2ccc(C#N)cc2)c1=O -1.61, Cc1cccc(-c2nc3s/c(=C\c4ccc(F)cc4)c(=O)n3n2)c1 -1.54, Cn1c(=O)oc2cc(S(=O)(=O)N3CCCC(C(=O)NC4CCCCCCC4)C3)ccc21 (centres undefined) 1.03, COc1cc(Nc2nc3ccccc3n3cnnc23)cc(OC)c1OC 1.1, CCCN(CCC)C(=O)C1CCCN(S(=O)(=O)c2ccc3c(c2)oc(=O)n3C)C1 (centres undefined) 1.49, CCOc1ccc(-n2c(C)c(C(C)=O)c3cc(OCC(N)=O)ccc32)cc1 -1.01, Cc1nc(SCC(=O)N2CCCC2)c2c(=O)n(C)c(=O)n(C)c2n1 1.5, CCOC(=O)C1=C(CS(=O)(=O)c2ccc(C)c(C)c2)NC(=O)NC1c1ccc(Cl)cc1 (centres undefined) 1.11, COc1cc(Nc2nnc(Cc3ccncc3)c3ccccc23)cc(OC)c1OC -1.31, O=C(CSc1nc(-c2ccc(F)cc2)cc(C(F)(F)F)n1)NCCCn1ccnc1 -1.16, C=CCOc1ccc(/C(O)=C2/C(=O)C(=O)N(CC3CCCO3)C23C(=O)N(C)c2ccccc23)cc1 (centres undefined) -1.41, CCOC(=O)N1CCC(Nc2c(N(C)C3CCCCC3)c(=O)c2=O)CC1 1.05

Fold change, active:
CC1CCC(NS(=O)(=O)c2cccc3cccnc23)CC1 (centres undefined) -2.05, CCOC(=O)c1c(C)n(C)c2ccc(OCC(O)CN3CCCCC3C)cc12 (centres undefined) -2.14, CC1CCCC(NS(=O)(=O)c2cccc3cccnc23)C1C (centres undefined) -3.72

outcome, inactive:
Cc1cc2[nH]c(=O)c(CCO)c(C)n2n1

outcome, active:
N=C1C(c2nc3ccccc3c(=O)[nH]2)=C(O)CN1c1ccc(Cl)c(Cl)c1, O=C(OCCCN=C1NS(=O)(=O)c2ccccc21)c1cccs1
